We go through 7 molecules from PubChem BioAssay (Tox21).

Experiment [1] is described as follows: Nuclear factor erythroid 2-related factor 2/antioxidant responsive element (Nrf2/ARE) small molecule agonists: qHTS cell viability counter screen in human keratinocytes (AID 1919968; active means well fitted curve in the direction sought with a large enough effect in the repeat runs; an effect the other way counts as inactive or inconclusive; further: nearly all actives have a fitted effect of over 55% in size). The procedure, abridged:
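Seed 1,500 KeratinoSens cells per well, then incubate 5 h at 37 C/5% CO2. Add compounds in DMSO and incubate 23 h. Add CellTiter-Fluor, wait 1 h and read fluorescence.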

The nature of experiment [2]: Nuclear factor erythroid 2-related factor 2/antioxidant responsive element (Nrf2/ARE) small molecule agonists: luciferase reporter gene qHTS assay in human keratinocytes (AID 1919969; further: nearly all actives have a fitted effect of over 35% in size; further: potency means the concentration at half of the fitted maximal effect). (In a reporter assay the amount or activity of a reporter protein is the signal.)
Experiment [3] addresses Gonadotropin-releasing hormone receptor (Homo sapiens) (UniProt P30968). Put plainly: Human gonadotropin-releasing hormone receptor (GnRHR) small molecule agonists, calcium flux assay in GnRHR-HEK293 cells (AID 1920063). Further: nearly all actives have a fitted effect of over 35% in size. The procedure, abridged:
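Cells: HEK293 stably expressing human GnRHR. Steps: overnight (18 h) culture, 1 h calcium dye loading at 37 C, compound addition, kinetic fluorescence read at 480/540 nm. Each compound tested at 15 concentrations in triplicate.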
On the technique in general: Calcium flux is commonly read through the fluorescence of an indicator in the cells.

Experiment [4] has as its target KiSS-1 receptor (Homo sapiens) (UniProt Q969F8). The experiment can be described thus: Human kisspeptin (KISS1R) small molecule agonists, calcium flux assay in KISS1R-HEK293 cells (AID 1920064; active means well fitted curve in the direction sought with a large enough effect in the repeat runs; an effect the other way counts as inactive or inconclusive). In short, it runs like this:
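Cells plated and incubated 18 h; dye added, 1 h at 37 C; compounds in DMSO pinned in; signal read at 480/540 nm every second for 3 min. Each compound tested at 15 concentrations in triplicate.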

Experiment [5] can be described thus: G protein-coupled receptor (GPCR) small molecule agonists, calcium flux assay: HEK293 wild type cell line counter screen (AID 1920065). The procedure, abridged: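 Counter-screen of the Tox21 10K library for non-specific calcium release: dye-loaded cells received compounds in DMSO and were monitored by kinetic fluorescence (480/540 nm, 3 min). Fifteen concentrations, run in triplicate.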

A short description of experiment [6]: p53 small molecule agonists, cell-based qHTS assay with human liver microsomes (AID 1963577). The procedure, abridged:
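Compounds act here after metabolic activation: human liver microsomes and NADPH, both at 0.5 mg/mL final, were co-added to p53RE-bla cells. Incubation ran 16 h at 37 C, followed by LiveBLAzer detection.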
(In general: Quantitative high-throughput screening tests each substance at several concentrations.)

The nature of experiment [7]: p53 small molecule agonists, cell-based qHTS assay with rat liver microsomes (AID 1963578). The procedure, abridged:
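Read-out is beta-lactamase reporter fluorescence (LiveBLAzer, 2 h, room temperature, dark) in p53RE-bla cells treated 16 h at 37 C with compound, rat liver microsomes and NADPH, both 0.5 mg/mL final.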

A short description of experiment [8]: p53 small molecule agonists, cell-based qHTS assay with human liver microsomes: qHTS cell viability counter screen (AID 1963579). Further: nearly all actives have a fitted effect of over 45% in size. The procedure, abridged:
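Cells carrying the p53 response-element beta-lactamase reporter are treated for 16 h at 37 C with test compounds in the presence of human liver microsomes and NADPH (both 0.5 mg/mL final); ATP-based CellTiter-Glo luminescence then reports viability.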

A short description of experiment [9]: p53 small molecule agonists, cell-based qHTS assay: qHTS cell viability counter screen (AID 1963581). Further: nearly all actives have a fitted effect of over 45% in size. The procedure, abridged:
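Cells: HCT-116 with p53 response element-driven beta-lactamase. Treatment: 16 h, 37 C, compounds in DMSO. Read: CellTiter-Glo luminescence after 30 min RT.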

The nature of experiment [10]: p53 small molecule agonists, cell-based qHTS assay (AID 1963582; active means well fitted activation curve with a large enough effect in the signal ratio in the repeat runs, not every such curve was filed as active; the % refers to the signal ratio). In short, it runs like this:
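Quantitative HTS in p53RE-bla cells: after a 5 h settling period, compounds delivered in DMSO were left on cells for 16 h at 37 C, and reporter induction was measured as fluorescence following 2 h substrate loading.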

Experiment [11] has as its target 5-hydroxytryptamine receptor 2A (Homo sapiens) (UniProt P28223). The experiment can be described thus: 5-hydroxytryptamine receptor 2A (HTR2A) small molecule antagonists, cell-based qHTS assay (AID 1963586). Further: nearly all actives have a fitted effect of over 45% in size. In short, it runs like this:
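Antagonist-mode intracellular calcium assay: DOI (4 nM) added after 5 min compound pre-incubation at room temperature to dye-loaded HTR2A-CHO cells. Fluorescence followed for 3 min, sampled every second.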

For experiment [12], the target named is Muscarinic acetylcholine receptor M1 (Homo sapiens) (UniProt P11229). The experiment can be described thus: Cholinergic receptor muscarinic 1 (CHRM1) small molecule antagonists, cell-based qHTS assay (AID 1963588). Further: nearly all actives have a fitted effect of over 40% in size. Further: potency means the concentration at half of the fitted maximal effect. The procedure, abridged: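 CHRM1-CHO calcium-flux assay, antagonist mode. Cells were seeded 18 h, dye-loaded 1 h at 37 C and given compound for 5 min at RT, then acetylcholine was added at 50nM. FDSS fluorescence was read 3 min; 15 concentrations, three runs.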

For experiment [13] the target is unchanged. Put plainly: Cholinergic receptor muscarinic 1 (CHRM1) small molecule agonists, cell-based qHTS assay (AID 1963589). Further: nearly all actives have a fitted effect of over 35% in size. The procedure, abridged: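 Agonist-mode qHTS in CHO cells stably carrying human muscarinic M1. Intracellular calcium is tracked by fluorescence every second after compound transfer; each compound runs at 15 concentrations in three independent runs.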

The target of experiment [14] is Beta-2 adrenergic receptor (Homo sapiens) (UniProt P07550). Put plainly: Adrenergic beta2 receptor (ADRB2) small molecule antagonists, cell-based qHTS assay (AID 1963592). Further: series mostly up to about 92 µM; nearly all actives have a fitted effect of over 50% in size. In short, it runs like this:
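Cells (CHO, stable ADRB2 overexpression) incubated 18-20hr at 37C; compounds added from DMSO; agonist mix (1nM isoproterenol, 100uM IBMX, 25uM Ro-20-1724) added; 0.5hr RT; d2-cAMP and anti-cAMP-cryptate added; 1hr RT; 665/615 nm read.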

Experiment [15] addresses D(2) dopamine receptor (Homo sapiens) (UniProt P14416). The experiment can be described thus: Dopamine D2 receptor (DRD2) small molecule agonists, cell-based qHTS assay (AID 1963594). Further: nearly all actives have a fitted effect of over 35% in size. The procedure, abridged: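 cAMP accumulation in DRD2-HEK293 cells measured by HTRF after 1 h detection; compounds added 10 min before NKH477 (200nM […]) forskolin-analogue stimulation, 30 min at room temperature, with Ro20-1724 present at 0.1 mM final.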

Experiment [16] has the same target. The experiment can be described thus: Dopamine D2 receptor (DRD2) small molecule antagonists, cell-based qHTS assay (AID 1963595; active means well fitted inhibition curve with a large enough effect in the signal ratio in the repeat runs, with a control signal flat; the % refers to the signal ratio; further: potency means the concentration at half of the fitted maximal effect). In short, it runs like this:
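Antagonism was scored as restored cAMP in HEK293-DRD2 cells. These cells were stimulated with 200 nM NKH477 and 12 nM quinpirole for 30 min at room temperature, in the presence of 0.1 mM Ro20-1724.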

Experiment [17] addresses 5-hydroxytryptamine receptor 2A (Homo sapiens) (UniProt P28223). Put plainly: 5-hydroxytryptamine receptor 2A (HTR2A) small molecule agonists, cell-based qHTS assay (AID 1963587). Further: nearly all actives have a fitted effect of over 30% in size. In short, it runs like this:
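Kinetic calcium-flux fluorescence (2 min, 1 sec intervals) after compound addition in agonist mode. HTR2A-CHO cells were cultured 18 h, then dye-loaded 1 h at 37 C.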

Experiment [18] is described as follows: cAMP Responsive Elements (CRE) small molecule agonists, cell-based qHTS assay (AID 1963590). In short, it runs like this: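 Agonist mode qHTS in CRE-bla HEK 293T cells: compounds dosed from DMSO for 3 h at 37 C/5% CO2, followed by LiveBLAzer B/G FRET substrate for 2 h at room temperature.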
The nature of experiment [19]: cAMP Responsive Elements (CRE) small molecule antagonists, cell-based qHTS assay (AID 1963591; active means well fitted inhibition curve with a large enough effect in the signal ratio in the repeat runs, not every such curve was filed as active; the % refers to the signal ratio). The procedure, abridged:
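Antagonist mode: test compounds are co-incubated with the adenylyl cyclase activator NKH477 (0.25 uM final) on CRE-bla HEK293T cells for 3 h at 37 °C, followed by LiveBLAzer substrate loading.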

Unmarked numbers belong to inactive results. Results filed as inconclusive are left out. The source made the active and inactive calls. Unless noted, the call rests on the fitted dose curve.
On the % scale 0 is the no-effect control and ±100 the full control effect.

Sequence of KiSS-1 receptor (Homo sapiens) (Q969F8 whole entry, looked up): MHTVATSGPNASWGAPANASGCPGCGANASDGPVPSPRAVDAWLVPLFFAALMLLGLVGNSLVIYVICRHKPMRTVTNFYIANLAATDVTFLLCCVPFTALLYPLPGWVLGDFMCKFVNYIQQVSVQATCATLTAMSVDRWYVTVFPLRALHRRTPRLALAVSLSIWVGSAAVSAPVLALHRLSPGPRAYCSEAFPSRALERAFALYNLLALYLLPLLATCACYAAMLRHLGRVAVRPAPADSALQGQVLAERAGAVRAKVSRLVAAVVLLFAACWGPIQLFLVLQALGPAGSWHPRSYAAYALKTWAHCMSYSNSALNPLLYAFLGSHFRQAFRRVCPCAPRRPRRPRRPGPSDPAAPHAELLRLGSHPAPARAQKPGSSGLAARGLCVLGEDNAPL
Sequence of Muscarinic acetylcholine receptor M1 (Homo sapiens) (P11229 whole entry, looked up): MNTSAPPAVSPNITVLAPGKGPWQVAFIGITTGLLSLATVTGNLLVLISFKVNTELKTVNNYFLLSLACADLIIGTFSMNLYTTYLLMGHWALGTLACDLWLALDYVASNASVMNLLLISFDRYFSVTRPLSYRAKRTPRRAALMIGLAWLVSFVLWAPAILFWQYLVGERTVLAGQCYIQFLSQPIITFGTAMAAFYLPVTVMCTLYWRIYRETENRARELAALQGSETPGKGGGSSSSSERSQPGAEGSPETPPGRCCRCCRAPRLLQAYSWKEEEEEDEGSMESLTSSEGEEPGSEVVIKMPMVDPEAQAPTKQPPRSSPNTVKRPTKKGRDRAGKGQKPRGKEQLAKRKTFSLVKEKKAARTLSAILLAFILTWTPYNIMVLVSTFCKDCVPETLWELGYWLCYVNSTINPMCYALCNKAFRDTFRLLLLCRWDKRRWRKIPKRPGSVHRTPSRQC
Sequence of Beta-2 adrenergic receptor (Homo sapiens) (P07550 whole entry, looked up): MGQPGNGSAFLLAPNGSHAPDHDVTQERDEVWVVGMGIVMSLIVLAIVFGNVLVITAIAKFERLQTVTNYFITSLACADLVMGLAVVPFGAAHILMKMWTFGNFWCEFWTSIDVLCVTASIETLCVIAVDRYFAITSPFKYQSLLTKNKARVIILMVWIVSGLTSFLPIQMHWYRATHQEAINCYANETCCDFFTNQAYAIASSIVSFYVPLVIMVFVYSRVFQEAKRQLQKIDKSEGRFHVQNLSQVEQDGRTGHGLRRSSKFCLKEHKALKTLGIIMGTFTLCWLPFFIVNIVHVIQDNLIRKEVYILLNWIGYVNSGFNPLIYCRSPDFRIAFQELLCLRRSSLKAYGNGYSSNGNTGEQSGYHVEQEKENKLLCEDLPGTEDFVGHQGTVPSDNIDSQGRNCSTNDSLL
Sequence of 5-hydroxytryptamine receptor 2A (Homo sapiens) (P28223 whole entry, looked up): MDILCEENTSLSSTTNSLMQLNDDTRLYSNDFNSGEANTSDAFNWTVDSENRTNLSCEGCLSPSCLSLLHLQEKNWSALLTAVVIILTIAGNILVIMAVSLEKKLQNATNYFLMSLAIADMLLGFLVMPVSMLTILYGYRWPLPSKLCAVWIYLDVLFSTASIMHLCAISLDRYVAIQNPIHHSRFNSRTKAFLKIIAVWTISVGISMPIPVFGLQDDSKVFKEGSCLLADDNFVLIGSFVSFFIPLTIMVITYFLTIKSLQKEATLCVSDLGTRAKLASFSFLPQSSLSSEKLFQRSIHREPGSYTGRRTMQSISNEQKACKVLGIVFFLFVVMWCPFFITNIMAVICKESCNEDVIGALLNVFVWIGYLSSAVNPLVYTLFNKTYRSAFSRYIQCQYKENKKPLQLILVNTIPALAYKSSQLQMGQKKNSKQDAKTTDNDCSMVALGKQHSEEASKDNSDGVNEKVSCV
Sequence of D(2) dopamine receptor (Homo sapiens) (P14416 whole entry, looked up): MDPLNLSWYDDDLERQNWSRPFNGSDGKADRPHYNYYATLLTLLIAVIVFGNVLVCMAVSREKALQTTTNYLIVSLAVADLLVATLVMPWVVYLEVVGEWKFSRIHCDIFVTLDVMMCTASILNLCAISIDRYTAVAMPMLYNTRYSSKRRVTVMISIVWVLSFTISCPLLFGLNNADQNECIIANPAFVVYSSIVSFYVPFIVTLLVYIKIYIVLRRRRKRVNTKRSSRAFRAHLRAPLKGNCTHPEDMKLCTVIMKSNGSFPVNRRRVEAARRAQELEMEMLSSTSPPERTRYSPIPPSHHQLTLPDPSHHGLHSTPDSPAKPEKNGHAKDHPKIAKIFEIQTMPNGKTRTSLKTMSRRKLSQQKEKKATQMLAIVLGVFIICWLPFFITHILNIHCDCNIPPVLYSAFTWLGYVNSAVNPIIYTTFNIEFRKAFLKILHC
Sequence of Gonadotropin-releasing hormone receptor (Homo sapiens) (P30968 whole entry, looked up): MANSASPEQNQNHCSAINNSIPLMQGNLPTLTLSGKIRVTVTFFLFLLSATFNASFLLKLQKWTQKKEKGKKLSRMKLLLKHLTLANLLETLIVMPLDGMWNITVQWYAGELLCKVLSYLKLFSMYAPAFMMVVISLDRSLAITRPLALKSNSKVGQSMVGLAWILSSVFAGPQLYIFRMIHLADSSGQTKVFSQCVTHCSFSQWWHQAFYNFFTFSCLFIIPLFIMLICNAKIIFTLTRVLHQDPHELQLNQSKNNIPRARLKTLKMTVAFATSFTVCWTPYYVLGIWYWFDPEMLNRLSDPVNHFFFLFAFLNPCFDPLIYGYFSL

`Cc1ccc(OC(=O)c2ccccc2O)cc1`: the Potency result in [1], in experiment [2], in [3], in experiment [6], in experiment [7] and in experiment [8] was “inactive” throughout. In addition, the Potency entry in [9], in [10], in [11], in [12], in experiment [13] and in experiment [14] was “inactive” each time. In addition, the Potency result in [15] and in experiment [16] was “inactive” in each case. Besides, the outcome in experiment [4] and in [5] was inactive.
For the molecule `Cc1nc2n(c(=O)c1CCN1CCC(c3noc4cc(F)ccc34)CC1)CCC[C@H]2O`, the activity change, negative = cytotoxicity is 0.553% [at 19 µM] in experiment [1], -2.44% [at 13.5 µM] in experiment [8] and -16.9% [at 13.5 µM] in experiment [9]. For the same molecule, the activity, positive = activation in experiment [2] is 1.67% [at 19 µM]. For the same molecule, the activity change in [3] was -1.01% [at 11.8 µM, stronger effect = higher value]. Further, the activation in [4] was 2.67% [at 15.8 µM]; in experiment [5], -0.871% [at 11.8 µM]; in experiment [6], -1.61% [at 13.5 µM]; in experiment [7] it was -1.62% [at 13.6 µM]; in [10] it was -2.71% [at 13.5 µM]; in experiment [17] it was -9.85% [at 15.9 µM]. The activation was -0.822% [at 15.8 µM] in [13], -1.39% [at 19 µM] in [18] and -27% [at 19 µM] in experiment [15]. For the same molecule, the Potency in experiment [12] was 4480 nM (active); in [16], 32.6 nM (active). Moreover, the activity change, negative = inhibition is 6.49% [at 18.9 µM] in [19] and -0.824% [at 19 µM] in experiment [14].
Consider `Cc1ccc(Cl)cc1Cl`, for which the Potency entry in experiment [1], in experiment [2], in [3], in [6], in experiment [7] and in experiment [8] was “inactive” throughout. Further, the Potency entry in experiment [9], in experiment [10], in experiment [11], in [17], in experiment [13] and in [18] was “inactive” in each case. Also, the Potency entry in experiment [19], in [14], in experiment [15] and in experiment [16] was “inactive” in each case. In addition, the result in [4] and in [5] was inactive.
As to `C=C[Si](C)(C)O[Si](C)(C)C=C`, the Potency result in [1], in [2], in experiment [3], in experiment [6], in experiment [7] and in [8] was “inactive” in each case. Besides, the Potency entry in experiment [9], in experiment [10], in [17], in experiment [12], in experiment [13] and in [18] was “inactive” each time. Further, the Potency result in experiment [19], in experiment [14], in experiment [15] and in [16] was “inactive” each time. Moreover, the result in [4] and in [5] was inactive.
Turning to `CC1=CC(O)CC(C)(C)C1` (stereo not given), the Potency result in experiment [1], in experiment [2], in experiment [3], in [6], in [7] and in [8] was “inactive” in each case. For the same molecule, the Potency entry in experiment [9], in [10], in experiment [11], in experiment [17], in experiment [12] and in [13] was “inactive” each time. Besides, the Potency entry in experiment [18], in experiment [19], in [15] and in experiment [16] was “inactive” each time. In addition, the outcome in experiment [4] and in [5] was inactive.
Consider `O=C1c2ccccc2C(=O)C1c1ccc2ccccc2n1`, for which the Potency result in experiment [1], in [3], in experiment [6], in [7], in experiment [8] and in experiment [9] was “inactive” throughout. In addition, the Potency entry in [10], in experiment [11], in experiment [17], in experiment [13], in experiment [18] and in experiment [19] was “inactive” each time. Further, the Potency entry in [14], in experiment [15] and in experiment [16] was “inactive” each time. The Potency in [2] was 1210 nM (active). Moreover, the outcome in experiment [4] and in experiment [5] was inactive.
In the case of `O=S1OCCO1`, the Potency result in experiment [1], in experiment [2], in experiment [3], in experiment [6], in experiment [7] and in experiment [8] was “inactive” throughout. In addition, the Potency result in [9], in experiment [10], in experiment [11], in experiment [17], in [12] and in experiment [13] was “inactive” in each case. The Potency entry in experiment [18], in [19], in experiment [14], in experiment [15] and in experiment [16] was “inactive” in each case. In addition, the outcome in [4] and in [5] was inactive.
